Data published in PMC11006913.

Biological target: HOXB9 (Homo sapiens, UniProt P17482 171-250, T197M)
Test: PBM; 200 nM protein, PBS
Details: dsDNA, one strand shown

Chain of HOXB9 (Homo sapiens, UniProt P17482 171-250, T197M) (P17482 171-250 T197M): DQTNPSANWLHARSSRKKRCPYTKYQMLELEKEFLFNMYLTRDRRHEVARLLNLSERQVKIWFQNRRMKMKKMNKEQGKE

Sequence	binding signal
CCGTGAGG	8.4 upbm affinity estimate (log intensity, higher = more binding, comparable within an allelic series)
GACATAAA	9.74 upbm affinity estimate (log intensity, higher = more binding, comparable within an allelic series)
CCACGTCG	8.7 upbm affinity estimate (log intensity, higher = more binding, comparable within an allelic series)
CACGCCTC	8.36 upbm affinity estimate (log intensity, higher = more binding, comparable within an allelic series)
TATAAATA	9.81 upbm affinity estimate (log intensity, higher = more binding, comparable within an allelic series)
CCGGACGC	8.6 upbm affinity estimate (log intensity, higher = more binding, comparable within an allelic series)
GCAGGCCC	8.19 upbm affinity estimate (log intensity, higher = more binding, comparable within an allelic series)
GGAGCTAC	8.61 upbm affinity estimate (log intensity, higher = more binding, comparable within an allelic series)
CCAGACCG	8.54 upbm affinity estimate (log intensity, higher = more binding, comparable within an allelic series)
AAGTTATC	9.1 upbm affinity estimate (log intensity, higher = more binding, comparable within an allelic series)
CTTGGGCC	8.42 upbm affinity estimate (log intensity, higher = more binding, comparable within an allelic series)
CCGATCGG	8.51 upbm affinity estimate (log intensity, higher = more binding, comparable within an allelic series)
CGTGGACC	8.66 upbm affinity estimate (log intensity, higher = more binding, comparable within an allelic series)
CCTGCTCG	8.58 upbm affinity estimate (log intensity, higher = more binding, comparable within an allelic series)
CTCGACCA	8.44 upbm affinity estimate (log intensity, higher = more binding, comparable within an allelic series)
ACCGGGGA	8.44 upbm affinity estimate (log intensity, higher = more binding, comparable within an allelic series)
AGCATCCG	8.64 upbm affinity estimate (log intensity, higher = more binding, comparable within an allelic series)
CCCGTCTC	8.46 upbm affinity estimate (log intensity, higher = more binding, comparable within an allelic series)
CTGGCGTC	8.43 upbm affinity estimate (log intensity, higher = more binding, comparable within an allelic series)
CCGCAGCC	8.52 upbm affinity estimate (log intensity, higher = more binding, comparable within an allelic series)

Sequence	binding signal
CGCTACCG	8.45 upbm affinity estimate (log intensity, higher = more binding, comparable within an allelic series)
ATAAATGA	9.72 upbm affinity estimate (log intensity, higher = more binding, comparable within an allelic series)
GCGGGTGA	8.59 upbm affinity estimate (log intensity, higher = more binding, comparable within an allelic series)
AGGGCGTG	8.57 upbm affinity estimate (log intensity, higher = more binding, comparable within an allelic series)
ATAAATTG	9.96 upbm affinity estimate (log intensity, higher = more binding, comparable within an allelic series)
CGCCCAGA	8.62 upbm affinity estimate (log intensity, higher = more binding, comparable within an allelic series)
AGCCCCGG	8.65 upbm affinity estimate (log intensity, higher = more binding, comparable within an allelic series)
CCTAGCCG	8.53 upbm affinity estimate (log intensity, higher = more binding, comparable within an allelic series)
GACTGACC	8.57 upbm affinity estimate (log intensity, higher = more binding, comparable within an allelic series)
CGGGCAAC	8.62 upbm affinity estimate (log intensity, higher = more binding, comparable within an allelic series)
CCTATAAG	9.17 upbm affinity estimate (log intensity, higher = more binding, comparable within an allelic series)
CTTGGCGC	8.47 upbm affinity estimate (log intensity, higher = more binding, comparable within an allelic series)
CCCGCAAG	8.42 upbm affinity estimate (log intensity, higher = more binding, comparable within an allelic series)
CGCCGGAC	8.48 upbm affinity estimate (log intensity, higher = more binding, comparable within an allelic series)
CTCAGGCC	8.41 upbm affinity estimate (log intensity, higher = more binding, comparable within an allelic series)
GCGCGGCA	8.49 upbm affinity estimate (log intensity, higher = more binding, comparable within an allelic series)
GAACCGGC	8.52 upbm affinity estimate (log intensity, higher = more binding, comparable within an allelic series)
CTGCCGGC	8.63 upbm affinity estimate (log intensity, higher = more binding, comparable within an allelic series)
CGCGCCCC	8.45 upbm affinity estimate (log intensity, higher = more binding, comparable within an allelic series)
CAGGGGCC	8.21 upbm affinity estimate (log intensity, higher = more binding, comparable within an allelic series)

Biological target: HOXA2 (Homo sapiens, UniProt O43364 129-215, R185T)
Test: PBM; 200 nM protein, PBS
Details: dsDNA, one strand shown

Chain of HOXA2 (O43364 129-215 R185T): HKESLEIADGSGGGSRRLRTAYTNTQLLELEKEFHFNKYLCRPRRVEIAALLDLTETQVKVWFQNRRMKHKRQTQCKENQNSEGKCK

Sequence	binding signal
CGCCGGAC	7.23 upbm affinity estimate (log intensity, higher = more binding, comparable within an allelic series)
CTCAGGCC	7.06 upbm affinity estimate (log intensity, higher = more binding, comparable within an allelic series)
GCGCGGCA	7.06 upbm affinity estimate (log intensity, higher = more binding, comparable within an allelic series)
GAACCGGC	7.08 upbm affinity estimate (log intensity, higher = more binding, comparable within an allelic series)
CGCGCCCC	7.42 upbm affinity estimate (log intensity, higher = more binding, comparable within an allelic series)

Biological target: HOXB9 (Homo sapiens, UniProt P17482 171-250)
Test: PBM; 200 nM protein, PBS
Details: dsDNA, one strand shown

Chain of HOXB9 (Homo sapiens, UniProt P17482 171-250) (P17482 171-250): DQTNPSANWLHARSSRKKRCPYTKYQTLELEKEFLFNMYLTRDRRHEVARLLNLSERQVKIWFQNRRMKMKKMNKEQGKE

Sequence	binding signal
CCGTGAGG	8.23 upbm affinity estimate (log intensity, higher = more binding, comparable within an allelic series)
GACATAAA	11.7 upbm affinity estimate (log intensity, higher = more binding, comparable within an allelic series)
CCACGTCG	8.53 upbm affinity estimate (log intensity, higher = more binding, comparable within an allelic series)
CACGCCTC	8.42 upbm affinity estimate (log intensity, higher = more binding, comparable within an allelic series)
TATAAATA	11.2 upbm affinity estimate (log intensity, higher = more binding, comparable within an allelic series)
CCGGACGC	8.5 upbm affinity estimate (log intensity, higher = more binding, comparable within an allelic series)
GCAGGCCC	8.31 upbm affinity estimate (log intensity, higher = more binding, comparable within an allelic series)
GGAGCTAC	8.26 upbm affinity estimate (log intensity, higher = more binding, comparable within an allelic series)
CCAGACCG	8.51 upbm affinity estimate (log intensity, higher = more binding, comparable within an allelic series)
AAGTTATC	9.66 upbm affinity estimate (log intensity, higher = more binding, comparable within an allelic series)
CTTGGGCC	8.37 upbm affinity estimate (log intensity, higher = more binding, comparable within an allelic series)
CCGATCGG	8.53 upbm affinity estimate (log intensity, higher = more binding, comparable within an allelic series)
CGTGGACC	8.61 upbm affinity estimate (log intensity, higher = more binding, comparable within an allelic series)
CCTGCTCG	8.34 upbm affinity estimate (log intensity, higher = more binding, comparable within an allelic series)
CTCGACCA	8.28 upbm affinity estimate (log intensity, higher = more binding, comparable within an allelic series)
ACCGGGGA	8.19 upbm affinity estimate (log intensity, higher = more binding, comparable within an allelic series)
AGCATCCG	8.73 upbm affinity estimate (log intensity, higher = more binding, comparable within an allelic series)
CCCGTCTC	8.32 upbm affinity estimate (log intensity, higher = more binding, comparable within an allelic series)
CTGGCGTC	8.27 upbm affinity estimate (log intensity, higher = more binding, comparable within an allelic series)
CCGCAGCC	8.38 upbm affinity estimate (log intensity, higher = more binding, comparable within an allelic series)

Sequence	binding signal
CGCTACCG	8.54 upbm affinity estimate (log intensity, higher = more binding, comparable within an allelic series)
ATAAATGA	11 upbm affinity estimate (log intensity, higher = more binding, comparable within an allelic series)
GCGGGTGA	8.45 upbm affinity estimate (log intensity, higher = more binding, comparable within an allelic series)
AGGGCGTG	8.4 upbm affinity estimate (log intensity, higher = more binding, comparable within an allelic series)
CGCCCAGA	8.59 upbm affinity estimate (log intensity, higher = more binding, comparable within an allelic series)
AGCCCCGG	8.31 upbm affinity estimate (log intensity, higher = more binding, comparable within an allelic series)
CCTAGCCG	8.64 upbm affinity estimate (log intensity, higher = more binding, comparable within an allelic series)
GACTGACC	8.7 upbm affinity estimate (log intensity, higher = more binding, comparable within an allelic series)
CGGGCAAC	8.62 upbm affinity estimate (log intensity, higher = more binding, comparable within an allelic series)
CCTATAAG	9.71 upbm affinity estimate (log intensity, higher = more binding, comparable within an allelic series)
CTTGGCGC	8.24 upbm affinity estimate (log intensity, higher = more binding, comparable within an allelic series)
CCCGCAAG	8.44 upbm affinity estimate (log intensity, higher = more binding, comparable within an allelic series)
CGCCGGAC	8.46 upbm affinity estimate (log intensity, higher = more binding, comparable within an allelic series)
CTCAGGCC	8.36 upbm affinity estimate (log intensity, higher = more binding, comparable within an allelic series)
GCGCGGCA	8.54 upbm affinity estimate (log intensity, higher = more binding, comparable within an allelic series)
GAACCGGC	8.43 upbm affinity estimate (log intensity, higher = more binding, comparable within an allelic series)
CTGCCGGC	8.65 upbm affinity estimate (log intensity, higher = more binding, comparable within an allelic series)
CGCGCCCC	8.02 upbm affinity estimate (log intensity, higher = more binding, comparable within an allelic series)
CAGGGGCC	8.25 upbm affinity estimate (log intensity, higher = more binding, comparable within an allelic series)

Biological target: MSX2 (Homo sapiens, UniProt P35548 130-214, R199I)
Test: PBM; 200 nM protein, PBS
Details: dsDNA, one strand shown

Chain of MSX2 (P35548 130-214 R199I): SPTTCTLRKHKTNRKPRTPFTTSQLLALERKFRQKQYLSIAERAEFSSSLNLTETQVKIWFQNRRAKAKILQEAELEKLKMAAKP

Sequence	binding signal
CCGTGAGG	9.41 upbm affinity estimate (log intensity, higher = more binding, comparable within an allelic series)
CCTGCTCG	9.56 upbm affinity estimate (log intensity, higher = more binding, comparable within an allelic series)
ACCGGGGA	9.45 upbm affinity estimate (log intensity, higher = more binding, comparable within an allelic series)
